Measurements: PubChem BioAssay (EPA / NIEHS)
The source made the active and inactive calls. Rule for the calls: active = hit-call score of the fitted dose curve at least 0.9, where 1 is the maximum; inactive = score below 0.9.

What was measured:
[1] = read-out: catalase (CAT), CAT (gene 847); assay: LTEA_HepaRG_CAT: Life Technologies and Expression Analysis (LTEA) Assay for catalase (CAT) using HepaRG (AID 2283452); settings: mRNA level, 48 h; actives raise or lower the signal
Outline: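 Expression of CAT was quantified by TaqMan qRT-PCR with ACTB/GAPDH/POLR2A normalization after 48 h chemical exposure of HepaRG. Eight-point half-log series, top 100 uM, in 0.5% DMSO; gain or loss fitted against vehicle.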

[2] = read-out: flavin-containing dimethylaniline monooxygenases 3 (FMO3), FMO3 (gene 2328); assay: LTEA_HepaRG_FMO3: Life Technologies and Expression Analysis (LTEA) Assay for flavin-containing dimethylaniline monooxygenases 3 (FMO3) using HepaRG (AID 2283453); settings: mRNA level, 48 h; actives raise or lower the signal;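 for AC50: differentiated human HepaRG liver cells in serum-free induction medium; FMO3 transcript by TaqMan qRT-PCR normalized to ACTB GAPDH and POLR2A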
Outline: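 HepaRG, 48 h exposure, 8-pt half-log series from 100 uM, 0.5% DMSO vehicle, duplicates; FMO3 transcript by Fluidigm TaqMan qRT-PCR, housekeeping-normalized; gain/loss fit vs DMSO.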

[3] = read-out: Cytochrome P450 (CYP1A1), CYP1A1 (gene 1543); assay: LTEA_HepaRG_CYP1A1: Life Technologies and Expression Analysis (LTEA) Assay for Cytochrome P450 (CYP1A1) using HepaRG (AID 2283454); settings: mRNA level, 48 h; actives raise or lower the signal
Outline: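 CYP1A1 transcript levels measured by Fluidigm qRT-PCR against three housekeeping genes, 48 h after chemical dosing of human HepaRG cells (highest concentration 100 uM, half-log steps, 0.5% DMSO vehicle). Gain or loss of signal fitted relative to DMSO.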

[4] = read-out: CFLAR gene, CFLAR (gene 8837); assay: LTEA_HepaRG_CFLAR: Life Technologies and Expression Analysis (LTEA) Assay for CFLAR gene using HepaRG (AID 2283455); settings: mRNA level, 48 h; actives raise or lower the signal
Outline: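 HepaRG, 48 h exposure, 8-pt conc-response (100 uM top, half-log), 0.5% DMSO vehicle, duplicates. CFLAR expression by qRT-PCR; ACTB/GAPDH/POLR2A normalization; gain or loss fit vs DMSO baseline.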

[5] = read-out: Forkhead box O1 (FOXO1), FOXO1 (gene 2308); assay: LTEA_HepaRG_FOXO1: Life Technologies and Expression Analysis (LTEA) Assay for Forkhead box O1 (FOXO1) using HepaRG (AID 2283456); settings: mRNA level, 48 h; actives raise or lower the signal
Outline: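 Readout is FOXO1 transcript level by multiplexed qRT-PCR against three housekeeping genes, curve-fitted in both directions relative to 0.5% DMSO vehicle. Human HepaRG cultures received chemicals for 48 h, up to 100 uM in half-log steps.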

[6] = CEETOX_H295R_TESTO: CeeTox H295R High-throughput Steroidogenesis Assay for Testosterone (TESTO) (AID 2283457); settings: actives raise or lower the signal
Outline: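 Testosterone secreted into the medium over 48 h by H295R cells (maximum passage 10) was quantified by LC-MS/MS after MTBE extraction. Fitted in both directions against DMSO, with concentrations diluted until MTT viability was ≥70%.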

[7] = read-out: growth arrest and DNA damage 45 (GADD45A), GADD45A (gene 1647); assay: LTEA_HepaRG_GADD45A: Life Technologies and Expression Analysis (LTEA) Assay for growth arrest and DNA damage 45 (GADD45A) using HepaRG (AID 2283458); settings: mRNA level, 48 h; actives raise or lower the signal
Outline: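 Human HepaRG liver cells are treated in duplicate for 48 h with chemicals in 0.5% DMSO, highest concentration 100 uM. Expression is read by qRT-PCR and analyzed in both directions against vehicle.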

[8] = read-out: Forkhead box O3 (FOXO3), FOXO3 (gene 2309); assay: LTEA_HepaRG_FOXO3: Life Technologies and Expression Analysis (LTEA) Assay for Forkhead box O3 (FOXO3) using HepaRG (AID 2283459); settings: mRNA level, 48 h; actives raise or lower the signal
Outline: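 HepaRG, 48 h post-dose; 8 conc., half-log from 100 uM, 0.5% DMSO, duplicates; serum-free induction medium. Readout: FOXO3 mRNA, TaqMan qRT-PCR, housekeeping-normalized. Bidirectional curve fit vs DMSO baseline.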

[9] = read-out: ABC Transporter (ABCB1), ABCB1 (gene 5243); assay: LTEA_HepaRG_ABCB1: Life Technologies and Expression Analysis (LTEA) Assay for ABC Transporter (ABCB1) using HepaRG (AID 2283460); settings: mRNA level, 48 h; actives raise or lower the signal
Outline: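 Expression of ABCB1 was quantified by qRT-PCR against three housekeeping genes after human HepaRG cultures received test chemicals for 48 hours. Concentrations spanned eight half-log steps topping at 100 uM in 0.5% DMSO; gain or loss of signal was fitted relative to vehicle.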

[10] = read-out: growth arrest and DNA damage 45 (GADD45B), GADD45B (gene 4616); assay: LTEA_HepaRG_GADD45B: Life Technologies and Expression Analysis (LTEA) Assay for growth arrest and DNA damage 45 (GADD45B) using HepaRG (AID 2283461); settings: mRNA level, 48 h; actives raise or lower the signal
Outline: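 Transcript level quantified by Fluidigm TaqMan qRT-PCR with three housekeeping genes for normalization, analyzed for up- or down-regulation against 0.5% DMSO. HepaRG cultures dosed 48 h at eight half-log concentrations up to 100 uM, duplicates.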

[11] = read-out: ABC Transporter (ABCC3), ABCC3 (gene 8714); assay: LTEA_HepaRG_ABCC3: Life Technologies and Expression Analysis (LTEA) Assay for ABC Transporter (ABCC3) using HepaRG (AID 2283462); settings: mRNA level, 48 h; actives raise or lower the signal
Outline: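 Transcript level by TaqMan qRT-PCR, normalised to three housekeeping genes, fitted in both directions relative to vehicle. Chemicals tested in duplicate at eight half-log concentrations up to 100 uM for 48 h on HepaRG cells (0.5% DMSO).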

[12] = read-out: ABC Transporter (ABCB11), ABCB11 (gene 8647); assay: LTEA_HepaRG_ABCB11: Life Technologies and Expression Analysis (LTEA) Assay for ABC Transporter (ABCB11) using HepaRG (AID 2283463); settings: mRNA level, 48 h; actives raise or lower the signal
Outline: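 ABCB11 transcript levels are read by Fluidigm TaqMan qRT-PCR after 48 h chemical treatment of human HepaRG cells. Concentrations span 100 uM downward in half-log steps with 0.5% DMSO; gain or loss is fitted against DMSO controls.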

[13] = read-out: ABC Transporter (ABCC2), ABCC2 (gene 1244); assay: LTEA_HepaRG_ABCC2: Life Technologies and Expression Analysis (LTEA) Assay for ABC Transporter (ABCC2) using HepaRG (AID 2283464); settings: mRNA level, 48 h; actives raise or lower the signal
Outline: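 Endpoint is ABCC2 transcript level from qRT-PCR, normalized to three housekeeping genes and fitted bidirectionally relative to DMSO. Human HepaRG cells received test chemical for 48 h at up to 100 uM (8 points, half-log steps, 0.5% DMSO), duplicate wells.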

[14] = read-out: Broad substrate specificity ATP-binding cassette transporter ABCG2 (Homo sapiens) (UniProt Q9UNQ0); assay: LTEA_HepaRG_ABCG2: Life Technologies and Expression Analysis (LTEA) Assay for ABC Transporter (ABCG2) using HepaRG (AID 2283465); settings: mRNA level, 48 h; actives raise or lower the signal
Outline: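 Read-out is ABCG2 mRNA induction or loss quantified by qRT-PCR after 48 h chemical treatment of human HepaRG cells, normalized to three housekeeping genes. Concentrations reached 100 uM top in half-log steps; fitting was bidirectional against 0.5% DMSO.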

[15] = read-out: ATP-citrate lyase (ACLY), ACLY (gene 47); assay: LTEA_HepaRG_ACLY: Life Technologies and Expression Analysis (LTEA) Assay for ATP-citrate lyase (ACLY) using HepaRG (AID 2283466); settings: mRNA level, 48 h; actives raise or lower the signal
Outline: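 HepaRG, 48 h exposure, 8-pt half-log dilutions (top 100 uM), 0.5% DMSO. Readout: ACLY mRNA, TaqMan qRT-PCR, housekeeping-normalized (ACTB/GAPDH/POLR2A). Bidirectional curve fit vs DMSO.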

[16] = read-out: Peroxisomal acyl-coenzyme A oxidase 1 (ACOX1) gene, ACOX1 (gene 51); assay: LTEA_HepaRG_ACOX1: Life Technologies and Expression Analysis (LTEA) Assay for Peroxisomal acyl-coenzyme A oxidase 1 (ACOX1) gene using HepaRG (AID 2283467); settings: mRNA level, 48 h; actives raise or lower the signal
Outline: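 Measured by qRT-PCR against three housekeeping genes: ACOX1 transcript change in human HepaRG cells after 48 h dosing. Concentrations ran up to 100 uM in half-log steps. Curves were fitted bidirectionally relative to 0.5% DMSO.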

[17] = read-out: Alkaline Phosphatase, Placental (ALPP) gene, ALPP (gene 250); assay: LTEA_HepaRG_ALPP: Life Technologies and Expression Analysis (LTEA) Assay for Alkaline Phosphatase, Placental (ALPP) gene using HepaRG (AID 2283468); settings: mRNA level, 48 h; actives raise or lower the signal;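 for AC50: differentiated human HepaRG liver cells in serum-free induction medium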
Outline: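 ALPP transcript level, measured by qRT-PCR and normalized to three housekeeping genes (ACTB, GAPDH, POLR2A), after 48 h dosing of differentiated HepaRG in serum-free induction medium. Top concentration 100 uM with half-log dilutions (8 points, 0.5% DMSO, duplicates); bidirectional fitting relative to DMSO.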

[18] = read-out: Bcl-2 (BAD) gene, BAD (gene 572); assay: LTEA_HepaRG_BAD: Life Technologies and Expression Analysis (LTEA) Assay for Bcl-2 (BAD) gene using HepaRG (AID 2283469); settings: mRNA level, 48 h; actives raise or lower the signal
Outline: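 BAD transcript change, measured by qRT-PCR against three housekeeping genes and fitted in both directions relative to 0.5% DMSO, after 48 h chemical treatment of human HepaRG liver cells at concentrations up to 100 uM.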

[19] = read-out: Bcl-2 (BAX) gene, BAX (gene 581); assay: LTEA_HepaRG_BAX: Life Technologies and Expression Analysis (LTEA) Assay for Bcl-2 (BAX) gene using HepaRG (AID 2283470); settings: mRNA level, 48 h; actives raise or lower the signal
Outline: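 Concentration-response endpoint fitted in both directions relative to 0.5% DMSO vehicle. Human HepaRG cultures receive test chemicals for 48 h at up to 100 uM; BAX mRNA is quantified by qRT-PCR against housekeeping genes.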

[20] = read-out: adenosine kinase (ADK) gene, ADK (gene 132); assay: LTEA_HepaRG_ADK: Life Technologies and Expression Analysis (LTEA) Assay for adenosine kinase (ADK) gene using HepaRG (AID 2283471); settings: mRNA level, 48 h; actives raise or lower the signal
Outline: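 HepaRG (human liver), 48 h chemical exposure, 8-pt half-log series, top 100 uM, 0.5% DMSO vehicle. Readout: ADK mRNA by qRT-PCR vs housekeeping genes; bidirectional curve fit relative to DMSO baseline.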

Sequence of Broad substrate specificity ATP-binding cassette transporter ABCG2 (Homo sapiens) (Q9UNQ0 whole entry, looked up): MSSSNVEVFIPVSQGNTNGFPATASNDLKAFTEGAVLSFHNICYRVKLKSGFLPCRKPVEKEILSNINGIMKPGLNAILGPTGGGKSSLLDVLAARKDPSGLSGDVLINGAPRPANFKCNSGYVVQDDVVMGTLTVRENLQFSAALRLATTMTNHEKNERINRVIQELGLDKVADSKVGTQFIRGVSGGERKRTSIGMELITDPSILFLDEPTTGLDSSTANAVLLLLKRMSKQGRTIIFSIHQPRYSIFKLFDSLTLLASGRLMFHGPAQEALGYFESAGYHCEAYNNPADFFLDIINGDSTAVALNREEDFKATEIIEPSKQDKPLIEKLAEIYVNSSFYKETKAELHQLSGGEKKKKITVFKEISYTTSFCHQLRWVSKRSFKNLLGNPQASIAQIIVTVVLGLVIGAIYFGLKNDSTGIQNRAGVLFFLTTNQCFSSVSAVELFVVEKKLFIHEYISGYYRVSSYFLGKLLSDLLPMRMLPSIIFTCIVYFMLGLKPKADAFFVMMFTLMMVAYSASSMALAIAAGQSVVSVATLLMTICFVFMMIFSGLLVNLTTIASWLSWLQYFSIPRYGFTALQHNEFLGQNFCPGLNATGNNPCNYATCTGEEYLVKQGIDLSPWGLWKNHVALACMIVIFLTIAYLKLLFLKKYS

## Cc1cc(N=Nc2ccccc2C)ccc1N
[1]
  AC50: 3.32 µM (active)
[2]
  AC50: 4.86 µM (active)
[3]
  AC50: 1.05 µM (active)
[4]
  AC50: 2.75 µM (active)
[5]
  AC50: 12.5 µM (active)
[6]
  outcome: inactive
[7]
  AC50: 3.52 µM (active)
[8]
  AC50: 5.56 µM (active)
[9]
  AC50: 5.45 µM (active)
[10]
  AC50: 7.67 µM (active)
[11]
  AC50: 13 µM (active)
[12]
  AC50: 4.58 µM (active)
[13]
  AC50: 3.17 µM (active)
[14]
  outcome: inactive
[15]
  AC50: 0.387 µM (active)
[16]
  AC50: 2.57 µM (active)
[17]
  AC50: 12.6 µM (active)
[18]
  outcome: inactive
[19]
  AC50: 1.99 µM (active)
[20]
  AC50: 4.93 µM (active)

## CCCCC(CC)COC(=O)c1ccc(C(=O)OCC(CC)CCCC)c(C(=O)OCC(CC)CCCC)c1 (stereo unspecified)
[1]
  outcome: inactive
[2]
  outcome: inactive
[3]
  AC50: 50 µM (active)
[4]
  outcome: inactive
[7]
  outcome: inactive
[8]
  outcome: inactive
[9]
  outcome: inactive
[10]
  outcome: inactive
[11]
  outcome: inactive
[12]
  outcome: inactive
[13]
  outcome: inactive
[14]
  outcome: inactive
[15]
  outcome: inactive
[16]
  outcome: inactive
[17]
  outcome: inactive
[18]
  outcome: inactive
[19]
  outcome: inactive
[20]
  outcome: inactive

## ClC1=C(Cl)[C@]2(Cl)[C@H]3[C@H]([C@@H]4C=C[C@H]3C4)[C@@]1(Cl)C2(Cl)Cl
[1]
  outcome: inactive
[2]
  outcome: inactive
[3]
  AC50: 38.3 µM (active)
[4]
  outcome: inactive
[5]
  outcome: inactive
[7]
  outcome: inactive
[8]
  outcome: inactive
[9]
  outcome: inactive
[10]
  outcome: inactive
[11]
  outcome: inactive
[12]
  outcome: inactive
[14]
  AC50: 9.92 µM (active)
[15]
  outcome: inactive
[16]
  outcome: inactive
[17]
  outcome: inactive
[18]
  outcome: inactive
[19]
  outcome: inactive
[20]
  outcome: inactive
